High-throughput results deposited in PubChem by several laboratories.
E-sel TNF inh: TNF alpha driven E-selectin expression inhibition. HUVEC TNFa-induced E-selectin immunofluorescence, high content. inhibition, % at 2 µM. hit rate 0.71% among 120,000. AID 1246;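 active means inhibition above the batch mean plus 3 SD, and confirmed as a hit on visual image review, cut at about 43% in these data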;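 further: 0% = TNF-stimulated DMSO wells and 100% = unstimulated control wells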
CYP2C19 inhib: blocks human cytochrome P450 2C19 | inhibition, % at 5 µM | hit rate 21% among 96,000 | CYP2C19 Supersomes, luciferin-H EGE luminescence, 30 min | P33261;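 active means CYP2C19 inhibition above a set limit at 5 µM in the primary screen, cut at about 50% in these data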;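 further: plate controls were negative control wells for no effect and 2.5 mM tranylcypromine positive control for full effect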
CYP2C9 inhib: human CYP2C9 inhibition | CYP2C9 Supersomes, luciferin-H conversion, luminescence | inhibition, % at 5 µM | hit rate 20% among 96,000;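 active means blocking of liver enzyme CYP2C9 beyond about 50% at 5 µM, limit read from the data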
Target sequence (P11712 whole entry, looked up): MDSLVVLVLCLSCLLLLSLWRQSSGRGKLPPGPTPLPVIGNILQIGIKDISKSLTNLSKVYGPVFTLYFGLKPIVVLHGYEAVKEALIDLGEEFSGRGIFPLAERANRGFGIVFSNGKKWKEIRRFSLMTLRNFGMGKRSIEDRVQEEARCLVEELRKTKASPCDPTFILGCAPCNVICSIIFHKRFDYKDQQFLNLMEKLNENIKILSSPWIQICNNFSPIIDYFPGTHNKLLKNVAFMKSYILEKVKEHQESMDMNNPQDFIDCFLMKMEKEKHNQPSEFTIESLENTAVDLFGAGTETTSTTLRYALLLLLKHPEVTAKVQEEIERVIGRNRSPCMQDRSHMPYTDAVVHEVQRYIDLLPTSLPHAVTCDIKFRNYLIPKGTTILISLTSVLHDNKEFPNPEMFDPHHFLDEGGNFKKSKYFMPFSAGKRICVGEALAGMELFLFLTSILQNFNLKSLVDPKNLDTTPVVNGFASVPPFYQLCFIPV
CYP2C19 activ: increases human CYP2C19 enzyme activity | recombinant CYP2C19, luciferin-H EGE luminescence; active compounds read high; 0 = fully inhibited enzyme, 1 = untreated enzyme | activation factor at 5 µM | 96,000 tested, under 10 active | AID 1025;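 active means activation factor of at least 2 at 5 µM in the primary screen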;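 further: 0 = wells with 2.5 mM tranylcypromine and 1 = vehicle-only wells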
CYP2C9 act: increases human cytochrome P450 2C9 activity; P11712; recombinant CYP2C9, luciferin-H conversion, luminescence; active compounds read high; factor 1 = untreated enzyme, 0 = blocked; activation factor at 5 µM; hit rate 1.4% among 96,000;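 active means activation factor of 2 or more for CYP2C9 at a 5 µM dose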;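 further: 0 = sulfaphenazole-blocked wells and 1 = vehicle-only wells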
F-actin modifier: alters cytoskeleton assembly in HUVEC cells. hit rate 0.18% among 91,000. HUVEC TNFa F-actin phalloidin imaging, high content. inhibition, % at 2 µM;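 active means inhibition above the batch mean plus 3 SD and confirmed as a hit by visual image inspection, cut at about 30% in these data, passing the limit was not always enough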
* marks the source's active call; other numbers are inactive results. Sampled rows, rich in hits. Any-hit rate of the full collection: about 22%.

`Cc1ccc2[nH]c(SCC(=O)N3CCOCC3)nc2c1C` gave E-sel TNF inh 8, CYP2C19 inhib 81*, CYP2C9 inhib 16, CYP2C19 activ 0.2, CYP2C9 act 0.8 and F-actin modifier -2.
For CCOc1ccc(C(C)=O)cc1CN1C(=O)NC2(CCCCC2C)C1=O (configuration not stated) the results were E-sel TNF inh 6, CYP2C19 inhib 34, CYP2C9 inhib 15, CYP2C19 activ 0.7, CYP2C9 act 0.8 and F-actin modifier 31.
`CCCCCn1cnc2sc(-c3ccccc3)cc2c1=O` gave E-sel TNF inh 16, CYP2C19 inhib 44, CYP2C9 inhib 58*, CYP2C19 activ 0.6, CYP2C9 act 0.4 and F-actin modifier -21.
For COc1ccc(N2C(=O)CC(S/C(N)=N/N=C/c3ccnc4ccccc34)C2=O)cc1 (configuration not stated) the results were E-sel TNF inh -12.
For NC(=O)CSc1nnnn1-c1ccc2c(c1)OCCO2 the results were E-sel TNF inh -2 and F-actin modifier 14.
Cc1ccc(S(=O)(=O)Nc2cc(C(C)C)c(O)cc2C)cc1 was read as E-sel TNF inh -25, CYP2C19 inhib 84*, CYP2C9 inhib 36, CYP2C19 activ 0.2, CYP2C9 act 0.6 and F-actin modifier 16.
Screening Cc1ccc(S(=O)(=O)c2ccc(-n3nc(C)cc3N)cc2)cc1 returned E-sel TNF inh -30.
Screening C=CCc1cccc(CNc2nc3ccccc3n2CCC)c1O returned E-sel TNF inh -24, CYP2C19 inhib 41, CYP2C9 inhib -47, CYP2C19 activ 0.6, CYP2C9 act 1.5 and F-actin modifier 14.
Screening Cc1ccc(S(=O)(=O)NCc2cccnc2)s1 returned E-sel TNF inh -11, CYP2C19 inhib 37, CYP2C9 inhib -1, CYP2C19 activ 0.6, CYP2C9 act 1 and F-actin modifier 4.
For O=C(c1cccs1)n1nc(-c2ccco2)nc1SCc1ccccc1 the results were E-sel TNF inh 0, CYP2C19 inhib 21, CYP2C9 inhib 24, CYP2C19 activ 0.8, CYP2C9 act 0.8 and F-actin modifier 11.
`Cc1nc(C(=O)N(C)C)nn1-c1cc(Cl)ccc1Cl` gave E-sel TNF inh -10, CYP2C19 inhib -14, CYP2C9 inhib -7, CYP2C19 activ 1.1, CYP2C9 act 1.1 and F-actin modifier -15.
Screening Cc1ccc(C)n1-c1ccc(N2CCOCC2)c(Br)c1 returned E-sel TNF inh -4, CYP2C19 inhib 14, CYP2C9 inhib 6, CYP2C19 activ 0.9, CYP2C9 act 0.9 and F-actin modifier -12.
COC(=O)C1C2C=CC3(CN(c4cccc(Cl)c4)C(=O)C13)O2 (configuration not stated) was read as CYP2C19 inhib 1, CYP2C9 inhib -6, CYP2C19 activ 1 and CYP2C9 act 1.1.
For CCN1CCN(/C=N/c2nc(C)cs2)CC1 the results were CYP2C19 inhib -2, CYP2C9 inhib -10, CYP2C19 activ 1, CYP2C9 act 1.1 and F-actin modifier -13.
O=C(CCN1C(=O)S/C(=C\c2ccccc2)C1=O)Nc1ccc(S(=O)(=O)Nc2nccs2)cc1 was read as E-sel TNF inh 22, CYP2C19 inhib 29, CYP2C9 inhib 65*, CYP2C19 activ 0.7, CYP2C9 act 0.4 and F-actin modifier -1.
For COC(=O)c1ccccc1NC(=O)CN1CCC(NC(=O)c2ccc(C)cc2)CC1 the results were E-sel TNF inh -1, CYP2C19 inhib 88*, CYP2C9 inhib 67*, CYP2C19 activ 0.1, CYP2C9 act 0.3 and F-actin modifier 13.
`CC(=O)Nc1ccc(N(C(=O)Cc2c[nH]c3ccccc23)C(C(=O)NC2CCCCC2)c2ccco2)cc1` (configuration not stated) gave E-sel TNF inh 3.
CC(C)[C@H](NC(=O)c1ccc(F)cc1)C(=O)NC1=NCCS1 was read as E-sel TNF inh -1.
Clc1ccc(Nc2nc3cccnc3s2)cc1 was read as E-sel TNF inh 72*.
For COc1ccc2c(c1)C(=O)CC(c1ccccc1F)O2 (configuration not stated) the results were E-sel TNF inh 3, CYP2C19 inhib 87*, CYP2C9 inhib -13, CYP2C19 activ 0.1, CYP2C9 act 1.1 and F-actin modifier -2.
Screening Cc1ccc(CNC(=O)c2oc3ccc(S(=O)(=O)N4CCC5(CC4)OCCO5)cc3c2C)cc1 returned E-sel TNF inh -8, CYP2C19 inhib 44, CYP2C9 inhib 65*, CYP2C19 activ 0.6, CYP2C9 act 0.3 and F-actin modifier -16.
`CC(C)CNC(=O)C1CCCN1S(=O)(=O)c1ccc(Cl)cc1` (configuration not stated) gave E-sel TNF inh -8, CYP2C19 inhib 31, CYP2C9 inhib 8, CYP2C19 activ 0.7, CYP2C9 act 0.9 and F-actin modifier -47.
`CCOc1ccc(Br)cc1S(=O)(=O)N1CCCC1` gave E-sel TNF inh -20 and F-actin modifier 23.
Screening Cc1csc(Sc2ccc([N+](=O)[O-])cc2C(=O)OCC(=O)NC2CCCC(C)C2C)n1 (configuration not stated) returned CYP2C19 inhib 58*, CYP2C9 inhib 50*, CYP2C19 activ 0.4, CYP2C9 act 0.5 and F-actin modifier 30.
Screening CCC1(C)Cc2c(sc3nc(SCC(=O)O)[nH]c(=O)c23)CO1 (configuration not stated) returned E-sel TNF inh -10, CYP2C19 inhib 10, CYP2C9 inhib -2, CYP2C19 activ 0.9, CYP2C9 act 1 and F-actin modifier 4.
Screening Cn1c(C(=O)N2CCCC2)cc2c(=O)n(C)c3ccccc3c21 returned E-sel TNF inh 25, CYP2C19 inhib 8, CYP2C9 inhib 7, CYP2C19 activ 0.9, CYP2C9 act 0.9 and F-actin modifier 0.
Screening O=C(CSc1nnnn1-c1ccc2c(c1)OCO2)NCc1cccs1 returned E-sel TNF inh -2, CYP2C19 inhib 49, CYP2C9 inhib 2, CYP2C19 activ 0.5, CYP2C9 act 1 and F-actin modifier -13.
CC1CC(C)CN(S(=O)(=O)c2ccc3c(c2)oc(=O)n3CC(=O)N2CCOCC2)C1 (configuration not stated) was read as E-sel TNF inh 1, CYP2C19 inhib 5, CYP2C9 inhib 4, CYP2C19 activ 0.9, CYP2C9 act 1 and F-actin modifier -10.
CCOC(=O)c1oc2ccccc2c1NC(=O)c1cccc(OC)c1OC was read as E-sel TNF inh 15, CYP2C19 inhib 67*, CYP2C9 inhib 66*, CYP2C19 activ 0.3, CYP2C9 act 0.3 and F-actin modifier 2.
For Cc1noc(/C=C/N(C)C)c1S(=O)(=O)N1CCCC(C(=O)NCc2ccccc2Cl)C1 (configuration not stated) the results were E-sel TNF inh -13, CYP2C19 inhib 24, CYP2C9 inhib 78*, CYP2C19 activ 0.8, CYP2C9 act 0.2 and F-actin modifier 19.
Screening O=C(COC(=O)CCc1nc2ccccc2s1)Nc1ccc(S(=O)(=O)N2CCOCC2)cc1 returned CYP2C19 inhib 38, CYP2C9 inhib 75*, CYP2C19 activ 0.6 and CYP2C9 act 0.3.
Screening COCC(C)NC(=O)c1cc(-c2cccc(OC)c2)on1 (configuration not stated) returned E-sel TNF inh -12, CYP2C19 inhib -7, CYP2C9 inhib -22, CYP2C19 activ 1.1, CYP2C9 act 1.2 and F-actin modifier -15.
Screening O=C(CSc1cn(Cc2ccccc2)c2ccccc12)Nc1nccs1 returned CYP2C19 inhib 96*, CYP2C9 inhib 99*, CYP2C19 activ 0, CYP2C9 act 0 and F-actin modifier -3.
